# Data: PubChem BioAssay (NCATS)
# Values joined by “and” are separate entries in the source; they are usually repeats but may differ in a detail not shown here. Equal values may be shown once. Records with an inconclusive call do not appear. Where a call stands in place of a potency, no number is given. A number with no mark means an inactive call. Active and inactive are the calls of the source. Calls follow the shape of the dose curve; as a rule, active = well fitted curve in the direction sought with a large enough effect; inconclusive = small, poorly fitted or top-dose-only effect, or another doubt; inactive = no such curve, though single readings can be large; an effect the other way counts as inactive or inconclusive.
# Legend:
# [1] = biological target: Cellular tumor antigen p53 (Homo sapiens) (UniProt P04637); experiment: Primary qHTS for small molecule compounds that upregulate eGFP-tagged delta133p53alpha (in N-terminal) cells. (AID 2060322); settings: NCI-H358 eGFP-delta133p53alpha fluorescence, 24 h; activation: active compounds read high; also: nearly all actives have a fitted effect of over 75% in size
# Chain of Cellular tumor antigen p53 (Homo sapiens) (P04637 whole entry, looked up): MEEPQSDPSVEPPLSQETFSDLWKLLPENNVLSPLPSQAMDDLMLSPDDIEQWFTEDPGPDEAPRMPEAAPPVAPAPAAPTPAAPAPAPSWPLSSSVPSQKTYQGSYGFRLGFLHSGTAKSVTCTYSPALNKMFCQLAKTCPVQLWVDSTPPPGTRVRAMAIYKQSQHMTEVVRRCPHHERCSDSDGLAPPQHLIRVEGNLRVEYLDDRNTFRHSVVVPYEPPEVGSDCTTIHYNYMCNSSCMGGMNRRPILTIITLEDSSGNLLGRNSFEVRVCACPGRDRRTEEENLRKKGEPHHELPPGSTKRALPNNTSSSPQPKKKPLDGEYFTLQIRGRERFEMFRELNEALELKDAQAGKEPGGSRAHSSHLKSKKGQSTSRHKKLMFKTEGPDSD
# In short: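 NCI-H358 cells pre-induced 24 h with 10 ng/ml doxycycline to express N-terminal eGFP-delta133p53alpha, then dosed 24 h at 37C without doxycycline; fixed, Hoechst-stained, GFP intensity by laser scanning cytometry, normalized to DMSO (0%) and 57.5 uM 5-azacytidine (100%).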
# [2] = BET inhibitor-based combinations targeting novel dependencies in MECOM-rearranged (r) AML: SET-2 cell line (AID 2202231); settings: SET-2 AML cells viability, CellTiter-Glo luminescence, 48 h; viability: active compounds read low, concentration not given here; also: nearly all actives have a fitted effect of over 35% in size; also: potency is read from the fitted curve at half-maximal effect
# In short: (§1)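 Cells were plated at 500 per well and exposed to an 11-point dose series of each drug for 48 hr. Viability was measured by CellTiter-Glo luminescence, normalized to DMSO and empty-well controls, and summarized as AUC and per-cell-line Z-AUC.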
# [3] = BET inhibitor-based combinations targeting novel dependencies in MECOM-rearranged (r) AML: OCI-AML3 cell line (AID 2202232); settings: CellTiter-Glo luminescence, 48 h; Potency: OCI-AML3 viability; series mostly up to 46 µM; also: nearly all actives have a fitted effect of over 35% in size; also: potency is read from the fitted curve at half-maximal effect
# In short: as §1
# [4] = BET inhibitor-based combinations targeting novel dependencies in MECOM-rearranged (r) AML: MV-4-11 cell line (AID 2202233); settings: MV-4-11 AML viability, CellTiter-Glo luminescence, 48 h; series mostly up to 46 µM; also: nearly all actives have a fitted effect of over 45% in size; also: potency is read from the fitted curve at half-maximal effect
# In short: (§2)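 Activity is given as area under the curve and as Z-AUC, mean-centred within each cell line. It comes from 11-point dose curves normalized to DMSO and empty wells. CellTiter-Glo luminescence was read after 48 hr drug exposure of 500 cells/well.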
# [5] = BET inhibitor-based combinations targeting novel dependencies in MECOM-rearranged (r) AML: HNT-34 cell line (AID 2202234); settings: HNT-34 AML viability, CellTiter-Glo luminescence, 48 h; series mostly up to 46 µM; also: nearly all actives have a fitted effect of over 35% in size; also: potency is read from the fitted curve at half-maximal effect
# In short: as §2
# [6] = BET inhibitor-based combinations targeting novel dependencies in MECOM-rearranged (r) AML: UCSD-AML1 cell line (AID 2202235); settings: UCSD-AML1 AML cells viability, CellTiter-Glo, 48 h; series mostly up to 46 µM; also: nearly all actives have a fitted effect of over 40% in size; also: potency is read from the fitted curve at half-maximal effect
# In short: as §2
# [7] = BET inhibitor-based combinations targeting novel dependencies in MECOM-rearranged (r) AML: AML-191 cell line (AID 2202236; also: nearly all actives have a fitted effect of over 35% in size; also: potency is read from the fitted curve at half-maximal effect); settings: AML-191 viability, CellTiter-Glo luminescence, 48 h; series mostly up to 46 µM
# In short: as §1
# [8] = BET inhibitor-based combinations targeting novel dependencies in MECOM-rearranged (r) AML: AML-194 cell line (AID 2202237; also: nearly all actives have a fitted effect of over 40% in size; also: potency is read from the fitted curve at half-maximal effect); settings: AML-194 (MECOM-r AML) viability, CellTiter-Glo, 48 h; series mostly up to 46 µM
# In short: as §1
SMILES,activation [1],viability [2] [%],Potency [3],Potency [4],Potency [5],Potency [6],Potency [7],Potency [8],Potency [2]
Cc1ccc(S(=O)(=O)OCC(=O)Nc2ccc(C(=O)O)c(O)c2)cc1,22.5%,117,inactive,inactive,inactive,inactive,inactive,inactive,
CC1Cc2ccccc2N1NC(=O)c1ccc(Cl)c(S(N)(=O)=O)c1 (centres undefined),-9.21% and -1.28%,112,inactive,inactive,inactive,inactive,inactive,inactive,
CCCc1cc(=O)[nH]c(=S)[nH]1,-13.4% and -2.19%,110,inactive,inactive,inactive,inactive,inactive,inactive,
CCOC(=O)C=C[C@H](C[C@@H]1CCNC1=O)NC(=O)[C@@H](CC(=O)[C@@H](NC(=O)c1cc(C)on1)C(C)C)Cc1ccc(F)cc1,17.3%,120,inactive,inactive,inactive,inactive,inactive,inactive,
C=C(C)[C@@H]1CC[C@]2(C(=O)O)CC[C@]3(C)[C@H](CC[C@@H]4[C@@]5(C)CC[C@H](O)C(C)(C)[C@@H]5CC[C@]43C)[C@@H]12,7.46%,115,inactive,inactive,inactive,inactive,inactive,inactive,
COc1cc([C@@H]2c3cc4c(cc3[C@H](O)[C@H]3COC(=O)[C@@H]23)OCO4)cc(OC)c1OC,31.7%,,0.833 µM (active),0.833 µM (active),0.417 µM (active),0.468 µM (active),0.662 µM (active),0.525 µM (active),1.18 µM (active)
CCCCCN=C(N)N/N=C/c1c[nH]c2ccc(OC)cc12,9.6%,,8.33 µM (active),8.33 µM (active),9.34 µM (active),16.6 µM (active),18.6 µM (active),20.9 µM (active),23.5 µM (active)
C/C=C/C(=O)N(CC)c1ccccc1C,-2.82%,107,inactive,inactive,inactive,inactive,inactive,inactive,
NS(=O)(=O)c1cccc2c1C(=O)c1cccc(O)c1C2=O,-16%,,1.66 µM (active),0.332 µM (active),1.86 µM (active),2.09 µM (active),2.35 µM (active),2.63 µM (active),2.95 µM (active)
CCCc1cc(C(N)=S)ccn1,-10.9% and -12.4%,112,inactive,inactive,inactive,inactive,inactive,inactive,
CC(=O)SC[C@@H](C)C(=O)N1CCC[C@H]1C(=O)N[C@@H](Cc1ccccc1)C(=O)O,-26.8%,115,inactive,inactive,inactive,inactive,inactive,inactive,
NCCCC(O)(P(=O)(O)O)P(=O)(O)O,36.7% and -7.88%,114,inactive,inactive,inactive,inactive,inactive,inactive,
c1cc(CN2CCCNCCNCCCNCC2)ccc1CN1CCCNCCNCCCNCC1,39.7%,87.5,inactive,inactive,inactive,inactive,inactive,inactive,
O=C(O)C1=CC(O)C(O)[C@H](O)C1 (some centres undefined),16.4%,115,inactive,inactive,inactive,inactive,inactive,inactive,
C[C@@H]1CN(c2c(F)c(N)c3c(=O)c(C(=O)O)cn(C4CC4)c3c2F)C[C@H](C)N1,22.7%,102,inactive,inactive,inactive,inactive,inactive,inactive,
CCC[C@H](N[C@@H](C)C(=O)N1[C@@H]2CCCC[C@H]2C[C@H]1C(=O)O)C(=O)OCC,-22.1%,110,inactive,inactive,inactive,inactive,inactive,inactive,
Cc1cc(C2CCCCC2)n(O)c(=O)c1,25.4%,,10.5 µM (active),4.17 µM (active),10.5 µM (active),16.6 µM (active),11.8 µM (active),10.5 µM (active),18.6 µM (active)
Cc1cnc(Nc2ccc(N3CCN(C)CC3)cc2)nc1Nc1cccc(S(=O)(=O)NC(C)(C)C)c1,28.8%,,5.25 µM (active),0.662 µM (active),0.833 µM (active),1.86 µM (active),2.63 µM (active),2.95 µM (active),2.63 µM (active)
